CYP2C9 inh = blocks human cytochrome P450 2C9; P11712; CYP2C9 Supersomes, luciferin-H conversion, luminescence; inhibition, % at 5 µM; 96,000 compounds, 20% hits;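 active means blocking of liver enzyme CYP2C9 beyond about 50% at 5 µM, limit read from the data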
Target sequence (P11712 whole entry, looked up): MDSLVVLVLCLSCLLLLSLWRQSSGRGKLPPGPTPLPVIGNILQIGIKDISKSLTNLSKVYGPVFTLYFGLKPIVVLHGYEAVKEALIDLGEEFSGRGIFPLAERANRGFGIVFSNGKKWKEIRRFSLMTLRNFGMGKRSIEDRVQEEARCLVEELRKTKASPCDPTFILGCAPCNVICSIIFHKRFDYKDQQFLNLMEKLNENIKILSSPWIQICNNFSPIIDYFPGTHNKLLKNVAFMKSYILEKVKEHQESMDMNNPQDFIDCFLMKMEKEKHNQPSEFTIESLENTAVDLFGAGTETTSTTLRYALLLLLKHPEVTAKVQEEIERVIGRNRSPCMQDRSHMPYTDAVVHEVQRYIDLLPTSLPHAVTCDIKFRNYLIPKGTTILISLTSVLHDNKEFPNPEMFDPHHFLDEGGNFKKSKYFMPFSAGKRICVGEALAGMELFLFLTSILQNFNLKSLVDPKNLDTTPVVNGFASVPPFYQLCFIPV
CYP2C9 act = activators of human CYP2C9; P11712; recombinant CYP2C9, luciferin-H conversion, luminescence; hits give high values; factor 1 = untreated enzyme, 0 = blocked; activation factor at 5 µM; 96,000 compounds, 1.4% hits; AID 1024;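 active means activation factor of 2 or more for CYP2C9 at a 5 µM dose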
CYP2C19 act = increases human CYP2C19 enzyme activity; AID 1025; activation factor at 5 µM; P33261; recombinant CYP2C19, luciferin-H EGE luminescence; hits give high values; 0 = fully inhibited enzyme, 1 = untreated enzyme; 96,000 tested, under 10 active;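 active means activation factor of at least 2 at 5 µM in the primary screen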
Measles CPE = protection of cells from measles virus | AID 841 | protection (pct of control), % at 4 µM | 140,000 compounds, 1.5% hits | Measles virus-infected cells, CPE protection, absorbance; in the data active means protection mostly above about 24%, no sharp cut-off; inactive means mostly below about 26%
CYP2C19 inh = blocks human cytochrome P450 2C19 | AID 778 | P33261 | inhibition, % at 5 µM | CYP2C19 Supersomes, luciferin-H EGE luminescence, 30 min | 96,000 compounds, 21% hits;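 active means CYP2C19 inhibition above a set limit at 5 µM in the primary screen, cut at about 50% in these data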
Large screens that a line does not name were inactive. Most compounds without a hit are left out; they make up all but 22% or so of the library.

CN1CCC(OC(=O)COc2ccccc2)CC1	none
O=C(Cn1nc(Cc2cccnc2)c2ccccc2c1=O)N1CCN(c2ccccn2)CC1	CYP2C9 inh 86.9
CCNS(=O)(=O)c1ccc(Br)c(OC)c1	CYP2C9 act 2.2
CCOC(=O)C1CCN(S(=O)(=O)c2cnc[nH]2)CC1	CYP2C9 inh 98, CYP2C19 inh 58
COc1ccc(N(CC(=O)N2CCc3ccccc3C2)S(C)(=O)=O)cc1	none
Cc1ccc(NC(=O)C2C(c3ccccc3)C2(Cl)Cl)c(C)c1 (configuration not stated)	CYP2C9 inh 52, CYP2C19 inh 97
Cc1cccc(C(=O)N2CCN(Cc3ccc4c(c3)OCO4)CC2)c1	CYP2C19 inh 92
COCCN1C(=O)c2ccccc2C(C(=O)NCCN(C)C)C1c1ccc(F)cc1 (configuration not stated)	none
Cc1c(C(=O)N2CCN(C)CC2)oc2c1C(=O)CC(C)(C)C2	none
CCn1c(SCC(=O)Nc2ccc(C(C)=O)cc2)nc2ccccc21	none
O=C(c1ccc2c(c1)OCO2)N(c1ccc(Cl)cc1)C1C=CS(=O)(=O)C1 (configuration not stated)	CYP2C19 inh 70
CCn1c(C)cc2c(c1=O)C(c1ccccc1Br)C(C#N)=C(N)O2 (configuration not stated)	none
O=C(COC(=O)c1ccccn1)c1ccc(Br)cc1	CYP2C19 inh 57
O=C(OCc1cc(=O)n2cc(Br)ccc2n1)C1COc2ccccc2O1 (configuration not stated)	none
CCOC(=O)C1CCN(CC(=O)Nc2c(C(=O)OC)[nH]c3cccc(Cl)c23)CC1	none
Cc1ccc(S(=O)(=O)/N=c2\sccn2C)cc1	CYP2C9 act 2.2
C=CCn1c(=O)c2ccccc2n2c(SCc3nc(N)nc(Nc4ccccc4C)n3)nnc12	none
O=C(NCc1ccc2c(c1)OCO2)C1CCCN1C(=O)Nc1cccc(Cl)c1 (configuration not stated)	none
C#CC(C)(C)NC(=O)c1ccccc1OC	CYP2C9 act 2.4
CN(Cc1ccc(O)cc1)C1CCCCC1	none
O=C(CSc1nccn1-c1cccc(Cl)c1)Nc1ccc2c(c1)OCCO2	CYP2C9 inh 66, CYP2C19 inh 66
c1ccc(CSc2nnnn2-c2cccc3ccccc23)nc1	CYP2C9 act 2.3
Cc1ccc(CN2CCN(C(=O)C3CCC3)CC2)cc1	none (no result: CYP2C9 inh, CYP2C9 act, CYP2C19 act, CYP2C19 inh)
CC(=O)NC(Cc1ccccc1)C(=O)O (configuration not stated)	none (no result: CYP2C9 inh, CYP2C9 act, CYP2C19 act, CYP2C19 inh)
CCN(CC)S(=O)(=O)c1ccc(NCc2ccccc2)nc1	CYP2C9 inh 77, CYP2C19 inh 64
O=C(Nc1ccc2c(c1)OCO2)C1CCN(S(=O)(=O)c2cccc3cccnc23)CC1	CYP2C9 act 2.8
Cc1cc(Cl)ccc1OCC(=O)Nc1ccccc1CO	CYP2C19 inh 58
CC(C)=CC1C=C(C)C(C)C2C(=O)NNC(=O)C12 (configuration not stated)	CYP2C19 inh 51
CCOC(=O)c1c(C)oc2c1c(CN1CCN(C(=O)OCC)CC1)c(O)c1ccccc12	none (no result: CYP2C9 inh, CYP2C9 act, CYP2C19 act, CYP2C19 inh)
COc1cc(/C=C(\C#N)c2nc3ccccc3[nH]2)ccc1Oc1ccc([N+](=O)[O-])cn1	none
O=C(NCCCc1ccccc1)Nc1cccc(Cl)c1	none (no result: CYP2C9 inh, CYP2C9 act, CYP2C19 act, CYP2C19 inh)
COc1ccccc1CNC(=O)C1CCC1	none (no result: CYP2C9 inh, CYP2C9 act, CYP2C19 act, CYP2C19 inh)
O=C(CSc1nnc(-c2cnccn2)n1Cc1ccco1)c1ccccc1	none
COCCNc1nc(SCC(=O)N2CCN(c3ccccc3)CC2)nc2ccccc12	none (no result: CYP2C9 inh, CYP2C9 act, CYP2C19 act, CYP2C19 inh)
COc1ccccc1NC(=O)c1[nH]c(C)c(C(C)=O)c1C	CYP2C9 inh 79.1
COc1ccnc(Oc2ccc(F)cc2)c1C(=O)N/C=N/OCc1c(Cl)cccc1Cl	CYP2C9 inh 75, CYP2C19 inh 52
O=C1c2ccccc2C(O)N1CCN1CCOCC1 (configuration not stated)	none (no result: CYP2C9 inh, CYP2C9 act, CYP2C19 act, CYP2C19 inh)
CC(C)C(=O)NC(=S)Nc1ccc(S(=O)(=O)NC(C)(C)C)cc1	CYP2C9 inh 50.0
COc1cc(C(=O)Nc2ccc3c(c2)OCO3)ccc1-n1cnnn1	none
CCN(CC)S(=O)(=O)c1cccc(-c2nn(-c3ccccc3)cc2/C=C(\C#N)C(=O)NCc2ccco2)c1	none (no result: CYP2C9 inh, CYP2C9 act, CYP2C19 act, CYP2C19 inh)
CCC(Sc1nc2n[nH]c(C)c2c(=N)n1-c1cccc(Cl)c1C)C(=O)N(CC)CC (configuration not stated)	CYP2C9 inh 59
Nc1c(C(=O)O)nnn1Cc1ccccc1	none
CCOc1ccccc1N1CCN(Cc2ccc(OC)c(OC)c2)CC1	none
Cn1c(=O)c2c(nc(NCc3ccccc3)n2Cc2ccc(F)cc2)n(C)c1=O	none (no result: CYP2C9 inh, CYP2C9 act, CYP2C19 act, CYP2C19 inh)
O=C(NC1CC1)c1ccc(S(=O)(=O)NC2CCCCCC2)cc1	CYP2C19 inh 54
COc1ccc(-c2ccnc(SCC(=O)c3ccc(Cl)cc3)n2)cc1	none (no result: CYP2C9 inh, CYP2C9 act, CYP2C19 act, CYP2C19 inh)
CCOC(=O)c1c(C)[nH]c(C)c1C(=O)CSc1nc2ccccc2c(=O)n1-c1ccc(CC)cc1	none (no result: CYP2C9 inh, CYP2C9 act, CYP2C19 act, CYP2C19 inh)

Source: PubChem BioAssay
